High-throughput results: PubChem, The Scripps Research Institute Molecular Screening Center
Only some compounds are listed: those with a hit (about 3.4% of all), similar ones and a draw of the others.
PLC-beta3 inh – PLC-beta3 (human) inhibition, primary screen. Purified PLC-beta3, fluorogenic substrate, fluorescence. inhibition, % at 12.2 µM. Q01970. 370,000 tested, 0.18% active. AID 720704; in the data active = inhibition above about 11%;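 also: 0% = median of compound wells on plate and 100% = full blocker control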
KLK7 zymogen act – activates the human kallikrein-7 zymogen; activation, % at 7 µM; 370,000 tested, 0.9% active; P49862; AID 652039; purified proKLK7, EDANS-DABCYL substrate fluorescence; 100% is mature enzyme control, 0% vehicle;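 active = activation above the mean of all tested compounds plus 3 SD, computed per campaign excluding outliers beyond control limits, cut at about 13% in these data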
PLC-gamma1 inh – PLC-gamma1 (human) inhibition, primary screen | P19174 | 370,000 tested, 0.84% active | purified PLC-gamma1, fluorogenic substrate, fluorescence | inhibition, % at 12.2 µM; in the data active = inhibition above about 9.5%
ADAM17 inh – inhibitors of human ADAM17; recombinant ADAM17, EDANS/DABCYL FRET peptide cleavage; AID 720648; 370,000 tested, 0.83% active; inhibition, % at 6.95 µM; P78536;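 active = inhibition above the mean of compounds lying between control limits plus 3 SD, set per campaign, cut at about 8.5% in these data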;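 also: 0% = DMSO-only wells as the low control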
Target sequence (P78536 215-824 limits assumed): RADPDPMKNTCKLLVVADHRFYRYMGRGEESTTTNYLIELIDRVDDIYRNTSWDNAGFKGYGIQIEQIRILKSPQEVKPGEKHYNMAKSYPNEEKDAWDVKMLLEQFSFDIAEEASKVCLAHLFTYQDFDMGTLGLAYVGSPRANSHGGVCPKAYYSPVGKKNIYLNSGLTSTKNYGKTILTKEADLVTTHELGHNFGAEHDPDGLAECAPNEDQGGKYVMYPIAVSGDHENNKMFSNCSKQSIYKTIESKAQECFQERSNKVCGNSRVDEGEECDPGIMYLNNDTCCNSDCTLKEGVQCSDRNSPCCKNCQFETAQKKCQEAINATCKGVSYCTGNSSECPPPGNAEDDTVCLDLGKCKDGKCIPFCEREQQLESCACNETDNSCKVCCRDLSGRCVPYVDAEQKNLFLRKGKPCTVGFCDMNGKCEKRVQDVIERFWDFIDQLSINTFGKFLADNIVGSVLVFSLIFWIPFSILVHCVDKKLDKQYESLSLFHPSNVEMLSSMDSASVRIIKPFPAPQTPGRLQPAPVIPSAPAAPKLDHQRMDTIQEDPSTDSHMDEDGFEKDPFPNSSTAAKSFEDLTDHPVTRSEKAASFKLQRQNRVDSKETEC
HGIII-sPLA2 inh – Inhibits HGIII-sPLA2 liposome hydrolysis, primary screen | Q9NZ20 | QFRET BODIPY PC-A2 liposome hydrolysis, fluorescence | inhibition, % at 12.2 µM | 370,000 tested, 0.56% active;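 active = inhibition above mean plus 3 SD of compounds lying within the high and low control bounds, cut at about 19% in these data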;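 also: 0% = median of test compound wells and 100% = no enzyme DMSO wells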
ADAM10 inh – ADAM10 inhibition, QFRET primary screen | recombinant ADAM10, EDANS/DABCYL FRET peptide cleavage, 3 h | inhibition, % at 7 µM | 370,000 tested, 0.62% active | AID 720582;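 active = inhibition above a per-campaign cutoff equal to the mean of compounds falling between control-based bounds plus 3 SD, cut at about 20% in these data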;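 also: 0% = DMSO wells while the 100% control is not disclosed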
hGIII sPLA2 conf – human GIII-sPLA2 inhibition, confirmation | shares compounds with HGIII-sPLA2 inh | recombinant hGIII-sPLA2, BODIPY PC-A2 QFRET fluorescence | inhibition, % at 12.2 µM | 2,000 tested, 34% active;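 active = mean inhibition across triplicates above the hit cutoff set in the earlier primary screen, cut at about 19% in these data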;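 also: 0% = enzyme with DMSO and 100% = DMSO wells lacking enzyme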
535nm interf – optically interferes with 535nm fluorescence in sPLA2 counter-screen; shares compounds with HGIII-sPLA2 inh; 2,000 tested, 8.5% active; inhibition, % at 12.2 µM; BODIPY FL product fluorescence interference, QFRET;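 active = average inhibition above the solvent-only control mean plus 3 SD, cut at about 6% in these data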;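 also: 0% = DMSO with substrate plus product and 100% = DMSO with substrate alone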
535nm interf DR – counter-screen for HGIII-sPLA2 inhibitors: 535nm fluorescence interference, dose response | shares compounds with HGIII-sPLA2 inh | BODIPY FL product fluorescence interference, cell-free | IC50, µM | 240 tested, under 10 active;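 active = IC50 at or below 10 µM; inactive = IC50 above 10 µM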
The depositor's hits bear a star; i = inactive; x = no result shown.

SMILES | PLC-beta3 inh | KLK7 zymogen act | PLC-gamma1 inh | ADAM17 inh | HGIII-sPLA2 inh | ADAM10 inh | hGIII sPLA2 conf | 535nm interf | others
CC1(c2nnnn2-c2ccc3ccccc3c2)CSCC(=O)N1C1CC1 (configuration not stated) | 1 | 0 | -1 | -2 | -1 | -1 | x | x
COc1cc2c(cc1OC)CSC1C(=O)N(C)C(SC2)C(=O)N1C | -2 | 0 | -2 | 3 | -1 | 2 | x | x
Cc1cc(=O)oc(C)c1C(=O)Nc1ccccc1F | 0 | 0 | 0 | -3 | 26* | -13 | 1 | -8
O=C(CN1C(=O)c2ccccc2S1(=O)=O)NC1CC2CCC1C2 (configuration not stated) | -1 | 0 | 4 | -2 | 5 | -3 | x | x
Cc1cc(C)c2nc(NNC(=O)c3ccc(S(=O)(=O)N4CCCCC4)cc3)sc2c1 | -136 | -1 | -125 | 8 | 46* | 9 | 53* | -2 | 535nm interf DR=>122
COc1cc(C(=O)NC2CCCCN(C)C2=O)cc(OC)c1OC (configuration not stated) | -1 | 0 | -2 | -4 | 7 | -7 | x | x
C(=NOCCc1ccccc1)c1cccnc1 | -2 | 0 | -3 | -7 | 20* | -11 | -4 | -5
CC1=CC(C)(C)NC(=S)N1c1cccc2ccccc12 | 1 | 0 | -1 | -5 | 20* | -4 | 31* | -5 | 535nm interf DR=>122
COc1cccc(/C=N/n2c(-c3cc(C)[nH]n3)n[nH]c2=S)c1 | -10 | -1 | 5 | -3 | 19* | 3 | 23* | 1
Cc1ccc(-c2[nH]nc(N)c2N=Nc2cccc(Cl)c2C)cc1 | 1 | 0 | 4 | 4 | -9 | 7 | x | x
O=C1Nc2ccc(S(=O)(=O)N3CCCCCC3)c3cccc1c23 | -404 | 2 | -308 | -29 | -8 | -108 | x | x
CCc1ccc(C(=O)OCC(=O)N(CC)c2c(N)n(Cc3ccccc3)c(=O)[nH]c2=O)cc1 | -5 | 1 | 0 | -2 | 7 | -10 | x | x
CSc1ccc(CN2CCCC(CO)(Cc3ccccc3)C2)cc1 (configuration not stated) | 1 | 0 | 2 | 0 | 0 | 9 | x | x
Nc1ccc2c(c1)C(=O)c1cc(Cl)c(Cl)cc1-2 | 0 | 0 | 0 | -5 | 31* | -12 | 35* | 14*
Oc1c(Cl)cc(Cl)cc1/C=N/NC(=S)NC1CC2C=CC1C2 (configuration not stated) | i | -157 | i | -104 | 45* | -206 | 61* | 14*
COc1ccccc1NC(=S)NCc1ccccn1 | -12 | 0 | -12 | 4 | 4 | 2 | x | x
CC(C)(C)N1Cc2nnn(CC3CCCCC3)c2-c2cc(F)ccc2S1(=O)=O | 0 | 0 | 2 | -3 | 7 | -2 | x | x
c1ccc2[nH]c(SCc3cn4cccnc4n3)nc2c1 | -40 | -1 | -28 | -30 | 23* | -73 | -4 | -7
CCCCCCN1CCN(C2CN(Cc3cn(CCCC(=O)OC)nn3)S(=O)(=O)C2)CC1 (configuration not stated) | 1 | -1 | 0 | -3 | 21* | -10 | -3 | -6
COC(=O)C[C@@H]1CC[C@H]2[C@H](COc3ccc(NC(=O)c4ccc(OC)cc4)cc3C(=O)N2C)O1 | 2 | 0 | 3 | -1 | -2 | -2 | x | x
Nc1[nH]c(C(=O)c2ccc(Br)cc2)c(-c2ccncc2)c1C(=O)c1ccccc1 | -56 | 0 | -1 | -4 | 7 | -13 | x | x
COc1ccc(C2C3=C(CC(C)(C)CC3=O)Nc3nc(C)nn32)cc1OC (configuration not stated) | -8 | -11 | -3 | -5 | -9 | -20 | x | x
O=[N+]([O-])c1cc2c(c([N+](=O)[O-])c1)Nc1ccccc1O2 | 3 | 0 | 4 | -1 | 21* | 0 | 45* | 12*
O=C(/C=C/c1cccs1)c1ccc([N+](=O)[O-])cc1 | -4 | 0 | 8 | -4 | 21* | -5 | 4 | -2
C=CCN1C(=O)[C@@H](CC(=O)NCc2cccc(C(F)(F)F)c2)[C@]2(C(=O)OCC)CCCCC/C=C/12 | -2 | 0 | -1 | -1 | -4 | 3 | x | x
SMILES | PLC-beta3 inh | KLK7 zymogen act | PLC-gamma1 inh | ADAM17 inh | HGIII-sPLA2 inh | ADAM10 inh | hGIII sPLA2 conf | 535nm interf | others
CNCc1ccccc1Sc1cc(O)ccc1O | -16 | 1 | -10 | -5 | 20* | -4 | 38* | -6 | 535nm interf DR=>122
COc1ccc(S[C@]2(C(=O)N3CCN(c4ncccn4)CC3)CC(=O)N(c3ccccc3)[C@@H]2c2ccc(OC)cc2)cc1 | -1 | 0 | 2 | 4 | -7 | 12 | x | x
Brc1ccc(C=Nc2ccc3c(c2)OCCOCCOCCO3)s1 | -4 | -1 | -2 | -2 | 24* | -8 | 6 | -9
O=C(NCc1ccccc1)OCCN1C(=O)CCC12CCC(c1ccc(Cl)cc1)CC2 (configuration not stated) | 0 | 0 | 1 | 3 | -13 | 11 | x | x
CC(=O)NN1C(=O)c2ccccc2NC1c1ccoc1 (configuration not stated) | -487 | 11 | -401 | -316 | 4 | i | x | x
C[C@H]1C2CC(OC(=O)NCc3ccccc3)C(C2)[C@H]2CCCCN21 (some centres not stated) | 0 | 0 | -1 | -9 | 19 | -15 | x | x
COC(=O)[C@H](CC(C)C)N1Cc2nnn(Cc3ccccc3)c2-c2cc(F)ccc2S1(=O)=O | 3 | 0 | 2 | 5 | -3 | 13 | x | x
C=CCN1C(=O)/C(=C2/Sc3ccc(OC)cc3N2C)SC1=Nc1ccccc1 | -4 | 0 | 5 | -1 | 94* | 4 | 4 | -4
O=c1[nH]c2ccccc2n2c(C(F)(F)F)nnc12 | -41 | -6 | -21 | -12 | 20* | -43 | 3 | -8
COc1ccc(/C=N/NC(=S)NCc2ccccc2)cc1OC | -3 | 0 | 4 | 5 | 24* | -10 | 14 | -5
COc1cccc(-c2csc(N3CCN(C(=S)Nc4ccccc4)CC3)n2)c1 | 8 | 0 | 8 | 5 | 19* | 5 | 11 | -4
Cc1c(O)c2c(=O)n(-c3ccccc3)c(-c3ccccc3)cc2oc1=O | -8 | 0 | -8 | 0 | 20* | -3 | 7 | -5
